# Experimental data: PubChem BioAssay
# Unmarked numbers belong to inactive results. Activity calls are given as the source filed them.
# Experiment: growth modulation of vineyard yeast isolate – strain RM11-1a, OD600, basal, 24 h, primary screen (AID 1177);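 note: cultures grown under basal conditions with no added stressor; test concentration not given here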
# Conditions: S. cerevisiae RM11-1a growth, OD600, 24 h; higher = more signal, called active from +8 up or from −8 down
row,SMILES,z-score
1,CC(C)c1ccc(NN2C(C(O)c3ccc4c(c3)OCO4)C=CC3C(=O)N(c4ccccc4)C(=O)C32)cc1 (stereo unspecified),0.266
2,CN1C(=O)[C@@]2(CCC(=O)OC(C)(C)C)N=C(c3ccc(OCCCO)cc3)O[C@H]2c2ccccc21,-0.177
3,COC(=O)[C@@]1(Cc2ccc(F)cc2)[C@@H]2C(=CC(=O)[C@H]2CC(=O)C(=O)N(C)C)CN1C(=O)c1ccccc1,1.38
4,O=C(CS)NCCCCCNC(=O)[C@H]1C[C@H]2C(=O)N3CCC[C@H]3C(=O)N2[C@H]1c1cccc(OCCO)c1,0.18
5,C=CCOC(=O)[C@H]1[C@@H]2C(=O)O[C@@H](c3ccccc3)[C@@H](c3ccccc3)N2[C@@H](c2ccc(OCCOC(=O)[C@H]3C[C@H]4C(=O)N[C@@H](Cc5ccccc5)C(=O)N4[C@H]3c3ccc(O)cc3)cc2)[C@]12C(=O)Nc1ccccc12,1.71
6,COc1ccc([Si](C)(C)[C@@H]2[C@@H](CCO)O[C@]3(C(=O)N(Cc4ccc(NC(C)=O)cc4)c4ccccc43)[C@H]2C)cc1,3.91
7,CCCCCN1CC=CC23O[C@@H]4C=CCOC(=O)[C@@H]4[C@H]2C(=O)N(CCCCCCO)[C@@H]3C1=O (stereo partly specified),0.151
8,COC(=O)C1(C)C=C2C(=C(c3ccccc3)C(=O)C2C)CN1 (stereo unspecified),0.376
9,CC(C)N1CC=CC23O[C@@H]4C=CCCOC(=O)C4[C@H]2C(=O)N(CCCCCCO)[C@@H]3C1=O (stereo partly specified),0.638
10,COc1ccc([Si](C)(C)[C@H]2[C@H](CCO)O[C@@]3(C(=O)N(Cc4cccc(NC(=O)[C@H](C)O)c4)c4ccccc43)[C@@H]2C)cc1,4.03
11,COc1ccc(CCNC(=O)[C@@H]2c3ccccc3C(=O)N(c3ccc(C)cn3)[C@H]2c2ccc(CO)cc2)cc1,-0.195
12,C=CCNC(=O)[C@H]1[C@@H]2C(=O)O[C@@H](c3ccccc3)[C@@H](c3ccccc3)N2[C@@H](c2ccc(O)cc2)[C@]12C(=O)N(C(=O)OCCOC)c1ccc(C#CC3=CCCCC3)cc12,1.01
13,[N-]=[N+]=NCc1ccccc1[C@@H]1OC(c2ccc(OCCCO)cc2)=N[C@]1(Cc1ccccc1)C(=O)N1CCOCC1,0.165
14,CC(C)C[C@@H]1NC(=O)[C@H]2C[C@@H](C(=O)NCCCCCCN(C)C)[C@@H](c3cccc(OCCO)c3)N2C1=O,-0.159
15,C=C(/C(=C/C[C@@H](OC(=O)c1ccncc1)c1ccc(OCCO)cc1)c1cnc2ccccc2c1)C(C)C,-22.1 (active)
16,CS(=O)(=O)CCOC(=O)C1=CC(CCCO)=CC(c2cccs2)N(Cc2cccc(OC(F)(F)F)c2)C=C1C(=O)OCCS(C)(=O)=O (stereo unspecified),0.0788
17,COCCCNC(=O)[C@]1(CCC(=O)OC(C)(C)C)N=C(c2ccc(OCCCO)cc2)O[C@@H]1c1ccccc1N=[N+]=[N-],0.149
18,Cc1ccc(C2CC=C(C(=O)O)CN2S(=O)(=O)c2ccc(C)cc2)cc1 (stereo unspecified),0.603

row,SMILES,z-score
1,O=C1O[C@@H](c2ccccc2)[C@@H](c2ccccc2)N2[C@@H](c3ccc(OCCO)cc3)[C@]3(C(=O)Nc4ccccc43)[C@@H](C(=O)N3CCN(c4ncccn4)CC3)[C@H]12,2.78
2,COCCOC(=O)N1C(=O)[C@@]2(c3cc(C#CCNC(N)=O)ccc31)[C@H](c1ccccc1OCCO)N1[C@H](c3ccccc3)[C@H](c3ccccc3)OC(=O)[C@H]1[C@@H]2C(=O)N1CCN(c2ncccn2)CC1,0.733
3,COCCOC(=O)N1C(=O)[C@@]2(c3cc(C#Cc4ccc(OC)cc4)ccc31)[C@H](C(=O)N1CCN(c3ncccn3)CC1)[C@H]1C(=O)O[C@H](c3ccccc3)[C@H](c3ccccc3)N1[C@@H]2c1ccc(OCCO)cc1,3.06
4,CN(C)CCCNC(=O)[C@@H]1c2ccccc2C(=O)N(Cc2cc(F)cc(C(F)(F)F)c2)[C@H]1c1ccc(CO)cc1,0.0333
5,CCCNC(=O)[C@@H]1c2ccccc2C(=O)N(c2ccc(C)cn2)[C@H]1c1ccc(CO)cc1,-0.826
6,CN1C(=O)C2C=CC(C(O)c3ccc(I)cc3)N(NC(=O)OC(C)(C)C)C2C1=O (stereo unspecified),0.983
7,COC(=O)c1c(CC[C@@H](CO)NC(=O)N[C@H](Cc2ccccc2)Cn2cc(-c3ccccc3N)nn2)oc(C(C)=O)c1C(=O)OC,-0.053
8,CCCC=C(CCC)[C@@H](NC(=O)c1ccc(-c2ccccc2)cc1)c1ccc(C(=O)OC)cc1,1.23
9,COCC(=C=CC[C@@H](O)c1ccccc1OCCO)CCO,0.0502
10,CC1CC/C=C\[C@H]2OC34C=CCN(C(C)C)C(=O)[C@H]3N(CCCO)C(=O)[C@@H]4C2C(=O)O1 (stereo partly specified),-0.467
11,Cn1cccc1C(O)C1C=CC2C(=O)NC(=O)C2N1Nc1ccccn1 (stereo unspecified),-0.0064
12,CCCC[C@H]1OB(O)C[C@H]2C1=C(C)C[C@H]1C(=O)N(C)C(=O)[C@H]12,-0.776
13,Cc1ccc(S[C@]2(C(=O)NCC(F)(F)F)CC(=O)N(Cc3ccccc3Cl)[C@@H]2c2ccc(CO)cc2I)cc1,-0.54
14,CC(C)NC(=O)[C@@H]1c2ccccc2C(=O)N(CC23CC4CC(CC(C4)C2)C3)[C@H]1c1ccc(CO)cc1,-1.52
15,CCc1cccc(NC(=O)O[C@H]2[C@H](OC(=O)Nc3ccc4c(c3)OCO4)[C@@H](OC(=O)Nc3ccc4c(c3)OCO4)[C@@H](OC)O[C@@H]2CO)c1,1.88
16,CC(C)OC(=O)C=C1C[C@@H](c2ccc(C#N)cc2)O[C@@H](c2ccc(C#N)cc2)O1,0.146
17,COC(=O)C1=CCC(c2cccc(Cl)c2)O1 (stereo unspecified),-0.695
18,CCCC[C@@H](O)C1=C(C)C[C@H]2C(=O)N(Cc3ccccc3)C(=O)[C@H]2[C@H]1CO,0.161
